Results on one sequence are retold here after paper PMC7862700, “An all-to-all approach to the identification of sequence-specific readers for epigenetic DNA modifications on cytosine”.

Holding throughout (assay): DAPPL (digital affinity profiling via proximity ligation, sequencing); 10 mM Tris-HCl pH 7.5, 50 mM NaCl, 1 mM DTT, 4% glycerol, room temperature, 30 min; GST-TFs on glutathione beads, 16-mer random dsDNA library, 0.1% formaldehyde crosslink after washing; high values mean tight binding
Common to all, as to conditions: protein: recombinant; tags: N-terminal GST; dsDNA, one strand shown

One assay addresses T1, ELK1 (Homo sapiens, UniProt P19419 1-428).
T1 sequence: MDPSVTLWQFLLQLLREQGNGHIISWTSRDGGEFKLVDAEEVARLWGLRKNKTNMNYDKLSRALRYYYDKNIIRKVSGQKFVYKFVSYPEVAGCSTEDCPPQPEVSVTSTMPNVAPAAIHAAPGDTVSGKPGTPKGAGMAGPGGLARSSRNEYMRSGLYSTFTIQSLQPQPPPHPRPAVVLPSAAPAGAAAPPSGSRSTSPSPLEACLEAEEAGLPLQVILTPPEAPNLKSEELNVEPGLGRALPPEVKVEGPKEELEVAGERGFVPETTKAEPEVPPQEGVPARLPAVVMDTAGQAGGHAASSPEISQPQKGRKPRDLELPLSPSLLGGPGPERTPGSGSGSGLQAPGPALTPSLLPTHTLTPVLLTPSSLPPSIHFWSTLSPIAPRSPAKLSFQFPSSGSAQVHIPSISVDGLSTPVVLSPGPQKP
The essentials: (§1)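 Each value of binding signal is a hexamer's read frequency for a factor divided by the same hexamer's frequency in the tag-only sample. Barcoded, bead-captured GST fusions of human transcription factors made in yeast were pooled with that sample and incubated with 200 nmole of a random double-stranded 16-mer DNA library in Tris/NaCl/DTT/glycerol buffer at room temperature for 30 min. Washing, 0.1% formaldehyde crosslinking, proximity ligation, PCR and Illumina NextSeq500 sequencing followed.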

Another assay addresses T2, GABPA (Homo sapiens, UniProt Q06546 1-454).
T2 sequence: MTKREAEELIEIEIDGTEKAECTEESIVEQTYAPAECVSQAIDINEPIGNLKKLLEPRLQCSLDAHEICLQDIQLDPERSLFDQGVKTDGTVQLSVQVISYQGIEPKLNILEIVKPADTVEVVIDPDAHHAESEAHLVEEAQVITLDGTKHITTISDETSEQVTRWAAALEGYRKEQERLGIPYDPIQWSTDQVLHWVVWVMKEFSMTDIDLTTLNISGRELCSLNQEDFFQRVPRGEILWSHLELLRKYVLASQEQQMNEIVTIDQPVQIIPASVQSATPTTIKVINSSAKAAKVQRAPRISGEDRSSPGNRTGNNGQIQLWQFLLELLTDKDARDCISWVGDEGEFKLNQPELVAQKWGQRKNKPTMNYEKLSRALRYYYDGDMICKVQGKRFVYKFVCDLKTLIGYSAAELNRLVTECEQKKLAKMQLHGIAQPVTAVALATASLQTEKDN
The essentials:
as §1

A further assay has as its target ELF1 (Homo sapiens, UniProt P32519 1-619). The procedure, abridged: as §1
A further assay addresses T3, EHF (Homo sapiens, UniProt Q9NZC4 1-300).
T3 sequence: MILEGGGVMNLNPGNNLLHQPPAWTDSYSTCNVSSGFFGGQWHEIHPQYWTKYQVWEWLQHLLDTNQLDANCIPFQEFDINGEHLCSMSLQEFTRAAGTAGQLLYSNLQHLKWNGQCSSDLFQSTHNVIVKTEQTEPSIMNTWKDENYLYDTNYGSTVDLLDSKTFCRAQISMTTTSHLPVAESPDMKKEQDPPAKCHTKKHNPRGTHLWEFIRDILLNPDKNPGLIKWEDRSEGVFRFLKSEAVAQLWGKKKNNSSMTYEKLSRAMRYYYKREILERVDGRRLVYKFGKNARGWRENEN
The procedure, abridged:
as §1

A further assay has as its target SPI1 (Homo sapiens, UniProt P17947 1-270). The essentials: as §1
The target in the next assay is SPIB (Homo sapiens, UniProt Q01892 1-262). The essentials:
as §1

Another assay addresses T4, SPIC (Homo sapiens, UniProt Q8N5J4 1-248).
T4 sequence: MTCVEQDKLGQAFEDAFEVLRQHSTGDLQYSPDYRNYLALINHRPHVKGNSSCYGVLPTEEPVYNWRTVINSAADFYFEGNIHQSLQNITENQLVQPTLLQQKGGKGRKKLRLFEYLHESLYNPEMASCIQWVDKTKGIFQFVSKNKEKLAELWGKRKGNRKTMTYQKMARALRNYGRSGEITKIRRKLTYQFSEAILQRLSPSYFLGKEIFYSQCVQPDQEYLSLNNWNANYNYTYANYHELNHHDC
The procedure, abridged:
as §1

A further assay deals with ELF4 (Homo sapiens, UniProt Q99607 1-663). The essentials:
as §1

A further assay addresses T5, ELK4 (Homo sapiens, UniProt P28324-2 1-405).
T5 sequence: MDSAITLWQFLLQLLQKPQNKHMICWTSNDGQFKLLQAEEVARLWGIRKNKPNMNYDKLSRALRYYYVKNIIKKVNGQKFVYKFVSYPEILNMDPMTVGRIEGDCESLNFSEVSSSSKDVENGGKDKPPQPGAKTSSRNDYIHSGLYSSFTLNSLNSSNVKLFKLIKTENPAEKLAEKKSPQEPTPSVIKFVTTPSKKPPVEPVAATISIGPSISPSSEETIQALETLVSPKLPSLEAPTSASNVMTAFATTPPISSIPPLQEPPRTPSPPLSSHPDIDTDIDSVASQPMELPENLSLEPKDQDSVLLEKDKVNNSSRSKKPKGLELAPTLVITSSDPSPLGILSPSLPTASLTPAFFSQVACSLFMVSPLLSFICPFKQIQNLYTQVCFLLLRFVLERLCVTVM
The procedure, abridged:
as §1

The target of a further assay is T6, ERF (Homo sapiens, UniProt P50548 1-548).
T6 sequence: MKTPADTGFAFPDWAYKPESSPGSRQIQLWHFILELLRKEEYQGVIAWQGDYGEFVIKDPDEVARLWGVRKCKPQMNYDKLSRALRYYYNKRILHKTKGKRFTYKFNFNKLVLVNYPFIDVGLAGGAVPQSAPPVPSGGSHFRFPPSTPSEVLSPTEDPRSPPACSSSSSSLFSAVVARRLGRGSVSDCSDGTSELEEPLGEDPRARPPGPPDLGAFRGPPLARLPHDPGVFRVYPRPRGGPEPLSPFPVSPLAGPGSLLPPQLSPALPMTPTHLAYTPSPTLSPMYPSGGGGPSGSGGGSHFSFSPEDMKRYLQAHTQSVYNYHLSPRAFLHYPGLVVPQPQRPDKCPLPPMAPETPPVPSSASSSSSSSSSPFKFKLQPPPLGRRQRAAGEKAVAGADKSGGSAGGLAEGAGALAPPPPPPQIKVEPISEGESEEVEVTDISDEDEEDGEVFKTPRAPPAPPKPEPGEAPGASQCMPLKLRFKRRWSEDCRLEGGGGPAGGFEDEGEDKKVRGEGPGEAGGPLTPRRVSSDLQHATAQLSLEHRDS
The essentials: as §1

Another assay concerns the target T7, ETV3L (Homo sapiens, UniProt Q6ZN32 1-361).
T7 sequence: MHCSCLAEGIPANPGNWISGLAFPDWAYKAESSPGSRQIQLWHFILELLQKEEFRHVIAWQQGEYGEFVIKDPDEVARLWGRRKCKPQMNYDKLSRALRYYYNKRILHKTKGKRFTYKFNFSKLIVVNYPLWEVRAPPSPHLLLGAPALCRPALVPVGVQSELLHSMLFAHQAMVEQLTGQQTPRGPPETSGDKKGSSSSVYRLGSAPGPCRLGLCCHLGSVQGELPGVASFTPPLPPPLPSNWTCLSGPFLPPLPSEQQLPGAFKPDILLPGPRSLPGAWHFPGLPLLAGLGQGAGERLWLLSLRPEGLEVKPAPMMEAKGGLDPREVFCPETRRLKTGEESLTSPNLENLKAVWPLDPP
The essentials:
as §1

The next assay addresses T8, ETS2 (Homo sapiens, UniProt P15036 1-469).
T8 sequence: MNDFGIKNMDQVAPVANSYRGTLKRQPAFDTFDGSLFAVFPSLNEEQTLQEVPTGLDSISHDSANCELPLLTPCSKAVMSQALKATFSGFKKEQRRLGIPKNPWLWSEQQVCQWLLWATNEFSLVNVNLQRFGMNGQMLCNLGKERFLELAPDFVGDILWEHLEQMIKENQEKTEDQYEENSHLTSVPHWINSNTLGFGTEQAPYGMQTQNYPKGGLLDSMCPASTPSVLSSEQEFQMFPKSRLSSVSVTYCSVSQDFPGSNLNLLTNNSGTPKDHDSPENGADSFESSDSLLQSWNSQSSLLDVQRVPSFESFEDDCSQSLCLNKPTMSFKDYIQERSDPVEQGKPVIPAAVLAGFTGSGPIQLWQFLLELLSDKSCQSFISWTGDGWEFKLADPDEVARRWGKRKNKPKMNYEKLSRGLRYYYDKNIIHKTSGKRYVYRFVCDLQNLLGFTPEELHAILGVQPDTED
The procedure, abridged: as §1

The next assay addresses T9, ETV3 (Homo sapiens, UniProt P41162-2 1-143).
T9 sequence: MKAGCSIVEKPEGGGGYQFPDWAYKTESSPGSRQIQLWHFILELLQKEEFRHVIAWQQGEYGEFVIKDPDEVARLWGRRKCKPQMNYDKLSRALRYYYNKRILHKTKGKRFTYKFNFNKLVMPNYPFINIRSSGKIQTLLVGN
The procedure, abridged: as §1

Chain of SPIB (Q01892 whole entry): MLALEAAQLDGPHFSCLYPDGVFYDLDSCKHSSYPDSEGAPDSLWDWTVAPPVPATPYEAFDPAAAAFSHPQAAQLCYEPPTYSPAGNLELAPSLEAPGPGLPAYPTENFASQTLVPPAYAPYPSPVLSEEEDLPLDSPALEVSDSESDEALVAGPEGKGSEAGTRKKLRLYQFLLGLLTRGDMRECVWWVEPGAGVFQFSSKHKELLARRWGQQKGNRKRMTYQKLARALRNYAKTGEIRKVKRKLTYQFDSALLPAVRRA
Chain of ELF1 (P32519 whole entry): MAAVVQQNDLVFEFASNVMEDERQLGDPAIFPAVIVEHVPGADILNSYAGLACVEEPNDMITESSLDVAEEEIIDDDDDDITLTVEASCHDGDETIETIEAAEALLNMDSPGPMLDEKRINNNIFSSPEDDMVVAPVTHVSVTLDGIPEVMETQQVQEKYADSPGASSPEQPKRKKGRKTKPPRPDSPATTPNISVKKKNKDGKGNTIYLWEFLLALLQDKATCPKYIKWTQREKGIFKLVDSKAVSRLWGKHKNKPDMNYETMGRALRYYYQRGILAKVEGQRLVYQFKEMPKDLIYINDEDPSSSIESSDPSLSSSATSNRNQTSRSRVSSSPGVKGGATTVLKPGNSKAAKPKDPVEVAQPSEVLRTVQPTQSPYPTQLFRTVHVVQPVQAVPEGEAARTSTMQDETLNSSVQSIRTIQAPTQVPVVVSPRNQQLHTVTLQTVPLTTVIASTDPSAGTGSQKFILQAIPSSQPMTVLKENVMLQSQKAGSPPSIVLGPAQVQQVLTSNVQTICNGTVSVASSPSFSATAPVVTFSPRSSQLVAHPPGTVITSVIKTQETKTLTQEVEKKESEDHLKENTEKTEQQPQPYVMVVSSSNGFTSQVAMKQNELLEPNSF
Chain of ELF4 (Q99607 whole entry): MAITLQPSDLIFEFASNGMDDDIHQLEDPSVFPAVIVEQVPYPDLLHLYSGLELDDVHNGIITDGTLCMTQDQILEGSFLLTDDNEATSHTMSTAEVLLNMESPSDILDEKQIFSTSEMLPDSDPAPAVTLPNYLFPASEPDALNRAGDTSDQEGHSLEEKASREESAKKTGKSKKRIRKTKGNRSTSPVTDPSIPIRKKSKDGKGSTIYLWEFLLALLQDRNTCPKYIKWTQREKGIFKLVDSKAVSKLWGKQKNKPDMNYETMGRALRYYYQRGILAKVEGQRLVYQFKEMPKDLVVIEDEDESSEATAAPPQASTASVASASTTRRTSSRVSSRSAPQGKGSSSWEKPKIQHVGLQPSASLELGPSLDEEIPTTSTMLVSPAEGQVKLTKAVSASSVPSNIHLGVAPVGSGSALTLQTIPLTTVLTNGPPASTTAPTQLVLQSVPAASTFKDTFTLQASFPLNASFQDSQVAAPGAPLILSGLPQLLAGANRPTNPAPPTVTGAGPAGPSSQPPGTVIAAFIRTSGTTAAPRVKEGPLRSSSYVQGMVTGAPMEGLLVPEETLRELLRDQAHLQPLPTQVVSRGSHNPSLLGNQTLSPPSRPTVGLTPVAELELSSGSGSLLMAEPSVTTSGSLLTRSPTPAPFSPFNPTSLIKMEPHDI

Turning to TGATAG, the binding signal with ELK1 is 1.07 fold enrichment (6-mer frequency, TF over GST control); with GABPA, 1.03 fold enrichment (6-mer frequency, TF over GST control); with ELF1 it was 1.09 fold enrichment (6-mer frequency, TF over GST control); in the assay with EHF it was 1.01 fold enrichment (6-mer frequency, TF over GST control); with SPI1, 1.01 fold enrichment (6-mer frequency, TF over GST control); with SPIB it was 1.05 fold enrichment (6-mer frequency, TF over GST control). Besides, the binding signal with SPIC was 1.05 fold enrichment (6-mer frequency, TF over GST control); with ELF4, 1.03 fold enrichment (6-mer frequency, TF over GST control); with ELK4 it was 1.02 fold enrichment (6-mer frequency, TF over GST control); with ERF it was 1.04 fold enrichment (6-mer frequency, TF over GST control); with ETV3L it was 1.05 fold enrichment (6-mer frequency, TF over GST control); with ETS2, 1.06 fold enrichment (6-mer frequency, TF over GST control). Further, the binding signal with ETV3 is 1.05 fold enrichment (6-mer frequency, TF over GST control).
